Screens as filed in PubChem.
HCV inhibitor – blocks hepatitis C virus; Huh7.5.1 HCVcc-Cre infection, luciferase reporter, 44 h; Potency, µM (series often up to 41.8 µM), inactives show at the top dose activity change, negative = inhibition, usual class: inhibitors; 340,000 compounds, 3.4% hits; AID 651820; note: potency is the fitted concentration of half-maximal effect
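Antiviral activity was scored by luciferase reporter output from cells infected with HCVcc-Cre (~0.5 moi) in presence of compound, 44 h infection period, cells seeded 1,000/well 4 h prior.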
HCMV antiviral – human cytomegalovirus inhibition | AID 1259415 | activity change, negative = inhibition, % at 57.5 µM | HFF cells, HCMV-luciferase reporter, 72 h; active compounds read low | 410,000 compounds, 4.5% hits; in the data active = activity change below about -60%; inconclusive = no clear call, values can overlap the other calls; inactive = above about -39%
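Luciferase read-out from HCMV-luciferase-infected HFFs (MOI 1 PFU/cell) 72 h post infection at 37C; compounds added after 16 h cell attachment; activity normalized between buffer-only basal and Salinomycin (10uM) inhibitor controls.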
Lassa entry inh – blocks Lassa virus binding to or entry into cells | Lassa virus pseudotype entry inhibition, cell reporter | Potency, µM (series often up to 37.9 µM), without a hit: at the top dose activity change, negative = inhibition, actives largely listed as inhibitors | 300,000 compounds, 1.2% hits | AID 540256; calls by dose curve; tested in HEK293 cells; note: potency is the fitted concentration of half-maximal effect; nearly all actives have a fitted effect of over 50% in size
FMDV inh – antivirals against foot and mouth disease virus; FMDV antiviral cell-based qHTS; Potency, µM (highest dose often 57.9 µM), for the others: at the top dose activity change, negative = inhibition, hits mostly inhibitors; 410,000 compounds, 1.2% hits; AID 1159524; calls by dose curve; tested in HEK293T cells; note: read-out not given here; potency is the fitted concentration of half-maximal effect; nearly all actives have a fitted effect of over 45% in size
FBPA Giardia inh – inhibitors of Giardia lamblia fructose-1,6-bisphosphate aldolase. A8B2U2. purified Giardia FBPA. Potency, µM (highest dose often 59.6 µM), inactives show top-dose activity, negative = inhibition, hits mostly inhibitors. 290,000 compounds, 0.71% hits. AID 2451; note: potency is the fitted concentration of half-maximal effect; nearly all actives have a fitted effect of over 55% in size
Target sequence (A8B2U2 whole entry, looked up): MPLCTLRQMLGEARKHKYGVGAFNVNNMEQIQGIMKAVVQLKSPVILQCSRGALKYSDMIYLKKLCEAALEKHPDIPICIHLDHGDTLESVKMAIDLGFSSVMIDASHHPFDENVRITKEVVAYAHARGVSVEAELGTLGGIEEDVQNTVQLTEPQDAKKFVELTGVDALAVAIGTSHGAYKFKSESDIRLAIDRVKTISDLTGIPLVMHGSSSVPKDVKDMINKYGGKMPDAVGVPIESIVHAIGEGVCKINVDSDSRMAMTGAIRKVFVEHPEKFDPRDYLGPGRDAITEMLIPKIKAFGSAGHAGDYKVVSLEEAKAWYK
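Giardia FBPA (40 nM reagent) was preincubated 10 min at RT with compound (up to 57.5 uM final), then substrate plus GAPDH/TPI/NAD/arsenate coupling system with diaphorase/resazurin was added; resorufin fluorescence (525/598 nm) was read after 20 min.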
MARV entry inh – inhibitors of Marburg virus binding or cell entry | Marburg virus pseudotyped entry inhibition, cell reporter | Potency, µM (series often up to 37.8 µM), for the others: at the top dose activity change, negative = inhibition, most hits filed as inhibitors | 300,000 compounds, 1.8% hits | AID 540276; calls by dose curve; tested in HEK293 cells; note: potency is the fitted concentration of half-maximal effect
* hit, by the source's call; ? = inconclusive; . = not tested or not shown; [ ] = another dose, or the depositor's remark. Sampled rows, rich in hits. Any-hit rate of the full collection: about 8.3%. Unless noted, calls come from the whole dose curve; as a rule, active = well fitted curve in the direction sought with a large enough effect; inconclusive = small, poorly fitted or top-dose-only effect, or another doubt; inactive = no such curve, though single readings can be large; an effect the other way counts as inactive or inconclusive. % is set by controls: 0 for no effect and ±100 for the full control effect.

SMILES	HCV inhibitor	HCMV antiviral	Lassa entry inh	FMDV inh	FBPA Giardia inh	MARV entry inh
Cc1ccc(SCc2nc(N)nc(Nc3ccccc3C)n2)c(C)c1	?	-61*	-16%	27%	-3%	-1%
O=C(NNc1c(Cl)cc(Cl)cc1Cl)c1cccc([N+](=O)[O-])c1	10µM*	-7	0%	-10%	5%	9%
C/C(=N/NC(=O)NC12CC3CC(CC(C3)C1)C2)c1ccccc1	?	-62*	.	7%	10%	.
CCOc1ccc(CCNC(=O)c2cc3c(s2)-c2ccccc2OC3)cc1OCC	.	?	.	0%	.	?
Cc1cccc(-c2nc3scc(CCNS(=O)(=O)c4ccc(Oc5ccccc5)cc4)n3n2)c1	.	-5	-2%[46.1 µM]	-7%	.	.
Cc1ccc(NS(=O)(=O)c2cc(-c3cnc(C4CC4)o3)ccc2C)cc1Cl	.	-64*	?	48%	.	.
C=CC(=O)N1C/C(=C/c2ccc(Cl)cc2)C(=O)/C(=C\c2ccc(Cl)cc2)C1	4.5µM*	-100*	2.2µM*	8.9µM*	.	?
Cc1nc2cnc(N3CCOCC3)nc2n(Cc2ccc(F)cc2)c1=O	.	.	.	-13%	6%	.
Cc1cccc(Oc2cc(NC(=O)c3ccccc3)cc([N+](=O)[O-])c2)c1	?	-64*	?	?	-7%	?
CCC(CO)Oc1cc(NCc2ccccc2F)c2ncn(C(C)C)c2c1 (centres undefined)	?	12	.	-4%	.	.
COc1ccc(-c2nc3cncnc3n(-c3ccccc3)c2=O)cc1	.	.	.	0%	0%	.
Oc1cc2c(cc1O)C1c3ccc(O)c(O)c3OCC1(O)C2 (centres undefined)	-16%	-32	.	?	6.3µM*	.
COc1ccccc1NC(=O)Cn1c(=O)n(-c2cccc(C)c2)c(=O)c2c1c1cc(C)ccc1n2C	.	116	5%[46.1 µM]	0%	.	.
COc1ccccc1N1CCN(C(=O)c2ccc(CS(=O)c3ccccc3C)o2)CC1 (centres undefined)	.	-7	?	?	.	?
COc1cc(CC(=O)Nc2cccc(SC)c2)cc(OC)c1OC	14µM*	-14	-1%[46.1 µM]	-29%	-1%	?
CN1C(C(=O)c2ccccc2)=C(OC(=O)c2ccc(Br)cc2)c2ccccc2S1(=O)=O	.	-14	14%[46.1 µM]	?	.	-9%[46.1 µM]
COc1ccccc1N1CCN(c2ccc(-c3ccccc3)nn2)CC1	?	-96*	3.5µM*	-61%	11%	1.6µM*
CN(CC(=O)Nc1ccc(Cl)cc1)S(=O)(=O)c1cccc2cccnc12	?	59	.	-14%	-4%	.
O=C(CN1CCCN(Cc2ccc(F)cc2)S1(=O)=O)NC1CCCC1	-5%	-15	.	?	.	.
COCCNC(=O)/C(C#N)=C/c1ccc(O)cc1	5%	0	.	46%	8%	2%
COc1ccc2c(c1)cc1c(=O)n(CC(=O)NCCCc3ccccc3)nc(C)n12	.	7	.	-7%	.	-2%[46.1 µM]
CCOC(=O)c1c(NC(=O)c2ccccc2Cl)sc2c1CCCC2	.	-25	?	-12%	.	.
Cc1ccc2nc(-c3cc(NC(=O)COc4ccc(C)c(C)c4)ccc3Cl)oc2c1	.	49	-1%[46.1 µM]	40%	.	14%[46.1 µM]
COC(=O)c1c(OCc2ccccn2)cc(=O)n2c1CCN(Cc1ccc3c(c1)CCCN3C)CC2	.	.	.	-18%	.	.
O=C1c2cccc3c([N+](=O)[O-])ccc(c23)C(=O)N1c1ccc(Cl)cn1	10µM*	-105*	?	25µM*	-22%	?
SMILES	HCV inhibitor	HCMV antiviral	Lassa entry inh	FMDV inh	FBPA Giardia inh	MARV entry inh
CCCN1C(=O)C2(c3ccccc31)c1c(oc3ccccc3c1=O)C(=O)N2CCO (centres undefined)	.	0	18%[46.1 µM]	0%	.	14%[46.1 µM]
CCc1ccc(NC(=O)C2CCN(S(=O)(=O)c3c(C)noc3/C=C/c3ccco3)CC2)cc1	.	?	2%[46.1 µM]	?	.	6%[46.1 µM]
O=C(/C=C/c1ccc(F)cc1)NCC1Cc2cccc(-c3ncccn3)c2O1 (centres undefined)	.	.	.	-14%	.	.
CC(NCc1cc(Br)ccc1OCC(=O)NCc1ccccc1)c1ccccc1 (centres undefined)	?	-76*	.	?	-1%	.
COc1ccc(C(=O)N2N=C(c3ccccc3)CC2(O)C(F)(F)F)cc1 (centres undefined)	-4%	-3	?	-15%	-5%	13µM*
Cc1cc(Br)cn2c(Cc3ccccc3C(F)(F)F)c(-c3ccc(F)cc3)nc12	.	17	.	.	.	.
O=S(=O)(NCc1cccnc1)c1ccc2ccccc2c1	-28%	-63*	-6%[46.1 µM]	22%	-7%	-19%[46.1 µM]
COc1ccc(C2CC23N=C(c2ccccc2)OC3=O)cc1 (centres undefined)	27%	-7	-16%	22µM*	-3%	?
CCCc1nc(SC)ncc1C(=O)N1CCN(c2ccc(Cl)cc2)CC1	.	-23	-28%[46.1 µM]	?	.	.
Cc1ccc(-c2cnco2)cc1	7%	79	.	-4%	4%	.
CCOc1ccc(S(=O)(=O)N2CCN(C(=O)c3ccc(-n4cncn4)c([N+](=O)[O-])c3)CC2)cc1	11µM*	-4	-17%	-17%	.	-4%
COc1ccc(S(=O)(=O)N(CC(=O)Nc2ccc(OC)cc2OC)c2ccc(Cl)cc2)cc1	.	-25	?	3.2µM*	.	?
O=C1OC(/C(=C\Nc2ccc(F)cc2F)[N+](=O)[O-])c2ccccc21 (centres undefined)	20%	-30	-31%	-21%	1%	-6%[46.1 µM]
O=C(Nc1cc(C(F)(F)F)ccc1Cl)c1cnn(-c2ccccc2)c1-n1cccc1	.	-37	-2%[46.1 µM]	32µM*	.	.
O=C(c1ccccc1Br)N(CCc1ccccc1)C(CCc1ccccc1)c1nc2ccccc2[nH]1 (centres undefined)	.	-6	.	.	.	.
Nc1nc(F)nc2c1ncn2[C@@H]1O[C@H](CO)[C@@H](O)[C@@H]1O	3%	.	?	-18%	-1%	2%
COc1ccc(CCNC(=O)CN2C(=O)COc3ccccc32)cc1OC	.	-16	?	-11%	.	.
COC(=O)/C=C1\SC(=NC(=O)c2cccc([N+](=O)[O-])c2)NC1=O	7%	4	-1%[46.1 µM]	14µM*	-7%	3%[46.1 µM]
O=C1CCC[C@@H]2[C@@H](Cc3ccccc3)[C@H](N3CCN(c4ccccc4)CC3)C[C@@H]3CCN1[C@@H]32	26%	-80*	.	0%	.	.
O=C(C=P(c1ccccc1)(c1ccccc1)c1ccccc1)c1ccccc1-c1ccccc1C(=O)C=P(c1ccccc1)(c1ccccc1)c1ccccc1	?	-98*	2.2µM*	20µM*	.	?
COc1ccc(Oc2ncc3nc(C)c(=O)n(Cc4ccc(F)cc4)c3n2)cc1	.	.	.	-23%	-21%	.
